Consider 40 molecules from PMC4552634, “A New Set of Chemical Starting Points with Plasmodium falciparum Transmission-Blocking Potential for Antimalarial Drug Discovery” (PLoS ONE, 2015).

The campaign covered roughly 13,000 compounds. About 3,200 (25%) showed an effect of 50% or more. The list shows a part of the results.

The subject of this experiment is P. falciparum stage V gametocytes. Also on record: BacTiter-Glo ATP luminescence viability of purified stage V gametocytes in 384-well plates, per cent inhibition versus DMSO. To be noted: 48 h, 5 µM; inhibitor.
In general, % Inhibition refers to the change of the read-out against control, counted positive when it falls. Turning to `Fc1ccc2[nH]c(-c3cccc(-c4cccc(CNCCN5CCNCC5)c4)c3)nc2c1` [TCMDC-132860], the “% Inhibition” value is given as 97.72%.
Then `COc1cc(NC(=O)c2sc(-c3ccc(Cl)cc3)cc2NC(=O)N2CCCC2)ccc1OCCN1CCCC1` [TCMDC-135404], with 71.79%; and `Fc1cc(Cl)ccc1Nc1ccnc2cc(-c3ccc(CN4CCNCC4)o3)ccc12` [TCMDC-138394], with 83.09%; and `CCCCC(=O)Nc1nonc1-c1ccc(OCC)c(OCC)c1` [TCMDC-125071], with 74.8%.
Consider `CCOc1ccc(C(=O)Nc2cc(Br)c3c(c2)CNCC3)cc1C#N` [TCMDC-139731], for which the “% Inhibition” value came out at 94.42%.
As for `CC(Cc1ccc(OCCCCOc2ccccc2)cc1)NCCCN1CCOCC1` (stereo not shown) [TCMDC-140018], the “% Inhibition” value came out at 107.6%.
Then `COc1ccc2nccc([C@@H](O)CN3CCC(NCc4nc5cc(F)c(F)cc5[nH]4)CC3)c2c1` [TCMDC-140665], with 66.97%; and `CC(=O)Nc1ccc(OCCN(Cc2ccccc2OC(F)(F)F)c2ccc(C(F)(F)F)c(C#N)c2)c(Cl)c1` [TCMDC-132792], with 45.86%; and `Cc1cc(N(C)C2CCN(C)C2)nc(Nc2ccccc2Cl)n1` (stereo not shown) [TCMDC-137007], with 12.36%.
With `CNc1nc(N/N=C/c2cc([N+](=O)[O-])c(Cl)cc2Cl)nc(Nc2cccc(C(F)(F)F)c2)n1` [TCMDC-124087], the “% Inhibition” value is on record as -4.111%.
As to `COc1ccc2nc(C)cc(NN=Cc3cccc(F)c3)c2c1` [TCMDC-142084], the “% Inhibition” value is listed as 32.42%.
In the case of `Oc1ccccc1CNCc1ccc(-c2cnc(N3CCCC(c4ccccc4)C3)nc2)cc1` (stereo not shown) [TCMDC-133768], the “% Inhibition” value is -9.076%.
On to `COc1cccc(CC(=O)NC2CCN(c3ccnc4cc(Cl)ccc34)C2)c1` (stereo not drawn) [TCMDC-133664], for which the “% Inhibition” value was determined as 6.238%.
The figure for `Cc1ccc(N2C(N)=NC(N)=NC2(C)C)cc1Cl` [TCMDC-137708] is -11.46%; for `Cc1ccc2ccncc2c1N` [TCMDC-138025] it is -56.11%.
The figure for `CCN1CCN(C(=O)NC(C(=O)N2CCCC(COc3ccc(Cc4ccccc4)cc3)C2)c2cccs2)C(=O)C1=O` (stereo not shown) [TCMDC-139273] is 35.06%.
Turning to `Cc1cc2c3c(N)nc(N)nc3ccc2n1C` [TCMDC-137957], the “% Inhibition” value worked out at 115.7%.
The figure for `CCNc1cc(C(=O)N[C@@H](Cc2ccccc2)[C@H](O)CNC2CCC(C)(C)C2)cc(N2CCCCS2(=O)=O)c1` (stereo partly shown) [TCMDC-135302] is 9.387%; for `Clc1ccc(OCc2ccccc2)c(Cc2ccc(-c3nc4ccncc4[nH]3)o2)c1` [TCMDC-136651] it is 10.18%; for `CNC(=O)C1Cc2c([nH]c3ccc(Cl)cc23)C2(CCN(CCc3ccccc3)CC2)N1` (stereo not shown) [TCMDC-141285] it is -33.98%.
In the case of `O=C(Nc1ccc(-c2nc3ccccc3[nH]2)cc1)c1ccc(Cl)s1` [TCMDC-123725], the “% Inhibition” value is reported as -15.63%.
Turning to `C[C@H](N[C@H]1CCCc2c1[nH]c1ccc(Br)cc21)c1ccccc1` [TCMDC-138915], the “% Inhibition” value is -58.95%.
Then `COCCCNc1sc(S(=O)(=O)c2ccccc2)nc1S(=O)(=O)c1ccc(Cl)cc1` [TCMDC-124764], with -6.212%; and `COc1ccc(CCNCC(O)c2cccc(Br)c2)c(Cl)c1OC` (stereo not shown) [TCMDC-125478], with 12.88%.
As to `Cc1cccc(CNc2nc(C)cc(N[C@@H](Cc3ccccc3)C(=O)NCCc3ccccc3)n2)c1` [TCMDC-134889], the “% Inhibition” value is given as -24.79%.
The figure for `CCSc1nc2sc3c(c2c(=O)n1-c1ccccc1)CCN(C)C3` [TCMDC-123852] is 14.1%; for `O=C(Nc1cccc(-c2csc(-c3ccccc3)n2)c1)c1cccs1` [TCMDC-123904] it is 22.98%; for `Cc1cccc2[nH]c(C3CCN(CC4CCN(C(=O)/C=C/c5ccc(Cl)c(Cl)c5)CC4)CC3)nc12` [TCMDC-140146] it is -0.3523%.
Consider `Cc1cc(CN2CC[C@H](NC(=O)c3ccc(Cl)c(Cl)c3)C2)ccc1OCCN1CCCC1` [TCMDC-140279], for which the “% Inhibition” value is -2.29%.
Then `CC(C)CCn1c(Sc2ccc(C#N)c([N+](=O)[O-])c2)nnc1-c1ccccc1Cl` [TCMDC-135615], with 17.65%; and `N#Cc1ccc(N2CCN(Cc3cccc(-c4ccc(-c5nc6cc(C(F)(F)F)ccc6[nH]5)s4)c3)CC2)nc1.O=C(O)C(F)(F)F` [TCMDC-133114], with -37.6%; and `O=C(NCCCc1ccccc1)c1csc(C2CCCN(C(=O)c3ccc(O)c(-c4ccccc4)c3)C2)n1` (stereo not shown) [TCMDC-140153], with -2.163%.
`Cc1[nH]c(C)c(-c2ccc(CCc3ccc(F)cc3F)cc2)c(=O)c1Br` [TCMDC-135461]: the “% Inhibition” value worked out at 65.46%.
As for `OCCOCCNCc1cccc(C#Cc2cc3ncnc(Nc4ccc(OCc5cccc(F)c5)c(Cl)c4)c3s2)n1` [TCMDC-138843], the “% Inhibition” value is reported as -31.63%.
With `COCCCNC(=O)C1CCN(C(c2ccc(Cl)cc2)c2ccc(Cl)cc2)CC1` [TCMDC-135521], the “% Inhibition” value is -10.75%.
Then `COc1ccc2nccc(NC(=O)N3CCC(NCCOc4cc(F)cc(F)c4)CC3)c2n1` [TCMDC-140666], with 29.69%.
Consider `CC(C)c1ccc(CN2CCC(CNC(=O)c3cc(-c4cccc(Cl)c4)cs3)C2)cc1` (stereo not shown) [TCMDC-134438], for which the “% Inhibition” value is reported as 95.05%.
The figure for `CN(C)CCOc1ccc(-c2cc(-c3ccc(Cl)c(O)c3)c(-c3ccncc3)o2)cc1` [TCMDC-141254] is -18.41%; for `O=C(Nc1ccc(-c2cccc(-c3nc4ccccc4[nH]3)c2)cc1)Nc1ccc2c(c1)OCO2` [TCMDC-133168] it is -6.536%.
`CCc1ccc(S(=O)(=O)Nc2ccc(CCN3CCC(N4CCCCC4)CC3)cc2)cc1` [TCMDC-134089]: the “% Inhibition” value is 86.75%.
